# Only a selection was taken, and the strongest signals are over-represented in it overall.
# B1: Awp1 (Candida glabrata) (protein)
# chain: MSLITIFAFLIKATLVLSLDILTPTTLTGDQTFNEDVSVVSSLTLNDGSQYLFNNLLQIAPSSASVTANALAAVSVFTFSLPPSSSLSNSGTLIISNSNTGPSTEQHIVITPNVMANTGTITLSLAHTNTDSSSTLIIDPVTFYNTGTINYESIGSETNDPSLTGNILSIGSSGRTLQNLGTINLNAANSYYLLGTITENSGSINVQKGFLYVNALDFIGNTINLSTTTALAFISPVSQVVRVRGVFFGNIIASVGSSGTFSYNTQTGILTVTTNGVYSYDIGCGYNPALMSGQQETLSFQGNPYDTFLVLVNQPIPSDLTCAAVSSSITPSSSVEPSSSVVPSSSVEPSSSVEPSSSVEPSSSVEPSSSVEPSSSVEPSSSVEPSSSVEPSSSVEPSSSVEPSSSVEPSSSVEPSSSVEPSSSVEPSSSVEPSSSVEPSSSVEPSSSVEPSSSVEPSSLIVPSSSVEPSSSVLPSSSVVPSSSVEPSTPPIPSSSVEPSSSVVPSSPAVPSSSVEPSTPPIPSSSVVSASVFDTSSTLPSSPSVPPSSVSPSTISTPSSSAAPSSFCPTCVSSGTPPAPSSSAIVPTSSAGGGNGGDNREPGAAGQPGAAGQPGAAGQPGAAGQPGAAGQPGAAGQPGAAGQPGAAGQPGAAGQPGAAGQPGAGFGVGSEQPTPGAGAGSGSADGNQSGTGSGTGNGQQGSGQAGSGQAGSGQEGSGQAGSGQAGSGQAGSGQAGSGQAGLDNTASGQSEGGQASAMDGDQSGRDGQSNSGSLLQPNAQQGTGSGTGSDIGADQASGESPGQIGDAQPGSGTDQSSGRHSLAAEARTSQSHSLAADARTRSTTRQTSVIAPDTAPGTASGTAPGTAPGTAVVTTFHGCGTVNHKGMINILLALALLVLL
# What was measured:
# Assay in all cases: glycan array binding signal (z-score within array); higher = stronger binding
# Conditions in all cases: glycan notation: IUPAC condensed, linker removed
# [1] = biological target: Fuc(a1-2)Gal(b1-3)GalNAc(b1-3)Gal(a1-4)Gal(b1-4)Glc
# Outline: (§1)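 The binding signal is a Z-score computed within each array. Data were drawn from 3228 arrays in the Consortium for Functional Glycomics database, restricted to those with a known protein sequence. Scores were averaged over arrays of the same protein sequence at different concentrations or buffers, and over linkers, and negative values can be taken as non-binding.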
# [2] = biological target: Fuc(a1-2)Gal(b1-3)GlcNAc(b1-2)Man(a1-3)[Fuc(a1-2)Gal(b1-3)GlcNAc(b1-2)Man(a1-6)]Man(b1-4)GlcNAc(b1-4)GlcNAc
# Outline: as §1
# [3] = biological target: Fuc(a1-2)Gal(b1-3)GlcNAc(b1-3)Gal(b1-4)Glc
# Outline: as §1
# [4] = biological target: Fuc(a1-2)Gal(b1-3)GlcNAc(b1-3)GalNAc
# Outline: as §1
# [5] = biological target: Fuc(a1-2)Gal(b1-3)[Fuc(a1-4)]GlcNAc
# Outline: as §1
# [6] = biological target: Fuc(a1-2)Gal(b1-3)[Fuc(a1-4)]GlcNAc(b1-3)[Gal(b1-4)GlcNAc(b1-6)]Gal(b1-4)Glc
# Outline: as §1
# [7] = biological target: Fuc(a1-2)Gal(b1-4)GlcNAc(b1-3)Gal(b1-4)GlcNAc(b1-3)Gal(b1-4)GlcNAc
# Outline: as §1
# [8] = biological target: Fuc(a1-2)Gal(b1-4)[Fuc(a1-3)]GlcNAc(b1-3)[Neu5Ac(a2-6)Gal(b1-4)GlcNAc(b1-6)]Gal(b1-4)Glc
# Outline: as §1
# [9] = biological target: Fuc(a1-2)Gal3S(b1-4)GlcNAc
# Outline: as §1
# [10] = biological target: Fuc(a1-2)[Gal(a1-3)]Gal(b1-3)GalNAc(b1-3)Gal(a1-4)Gal(b1-4)Glc
# Outline: as §1
# [11] = biological target: Fuc(a1-2)[Gal(a1-3)]Gal(b1-3)GlcNAc
# Outline: as §1
# [12] = biological target: Fuc(a1-2)[Gal(a1-3)]Gal(b1-4)GlcNAc(b1-3)GalNAc
# Outline: as §1
# [13] = biological target: Fuc(a1-2)[GalNAc(a1-3)]Gal(b1-3)GalNAc(b1-3)Gal(a1-4)Gal(b1-4)Glc
# Outline: as §1
# [14] = biological target: Fuc(a1-2)[GalNAc(a1-3)]Gal(b1-4)[Fuc(a1-3)]GlcNAc
# Outline: as §1
# [15] = biological target: Fuc(a1-3)[Gal(b1-4)]GlcNAc(b1-2)Man(a1-3)[Fuc(a1-3)[Gal(b1-4)]GlcNAc(b1-2)Man(a1-6)]Man(b1-4)GlcNAc(b1-4)[Fuc(a1-6)]GlcNAc
# Outline: as §1
# [16] = biological target: Gal(a1-4)Gal(b1-4)Glc
# Outline: as §1
# [17] = biological target: Gal(a1-4)Gal(b1-4)GlcNAc
# Outline: as §1
# [18] = biological target: Gal(a1-4)Gal(b1-4)GlcNAc(b1-3)Gal(b1-4)Glc
# Outline: as §1
# [19] = biological target: Gal(b1-2)Gal
# Outline: as §1
# [20] = biological target: Gal(b1-3)GalNAc(a1-3)[Fuc(a1-2)]Gal(b1-4)Glc
# Outline: as §1
# [21] = biological target: Gal(b1-3)GalNAc(b1-4)[Neu5Ac(a2-3)]Gal(b1-4)Glc
# Outline: as §1
# [22] = biological target: Gal(b1-3)GlcNAc(b1-2)[Gal(b1-3)GlcNAc(b1-6)]Man(a1-6)[Gal(b1-3)GlcNAc(b1-2)Man(a1-3)]Man(b1-4)GlcNAc(b1-4)GlcNAc
# Outline: as §1
# [23] = biological target: Gal(b1-3)GlcNAc(b1-3)Gal(b1-4)GlcNAc(b1-6)[Gal(b1-3)GlcNAc(b1-3)]Gal(b1-4)Glc
# Outline: as §1
# [24] = biological target: Gal(b1-3)[Neu5Ac(a2-6)]GalNAc
# Outline: as §1
# [25] = biological target: Gal(b1-4)GlcNAc(a1-6)Gal(b1-4)GlcNAc
# Outline: as §1
# [26] = biological target: Gal(b1-4)GlcNAc(b1-2)Man(a1-6)[GlcNAc(b1-2)Man(a1-3)]Man(b1-4)GlcNAc(b1-4)GlcNAc
# Outline: as §1
# [27] = biological target: Gal(b1-4)GlcNAc(b1-2)[Gal(b1-4)GlcNAc(b1-4)]Man(a1-3)[Gal(b1-4)GlcNAc(b1-2)Man(a1-6)]Man(b1-4)GlcNAc(b1-4)GlcNAc
# Outline: as §1
# [28] = biological target: Gal(b1-4)GlcNAc(b1-2)[Gal(b1-4)GlcNAc(b1-4)]Man(a1-3)[GlcNAc(b1-4)][Gal(b1-4)GlcNAc(b1-2)Man(a1-6)]Man(b1-4)GlcNAc(b1-4)GlcNAc
# Outline: as §1
# [29] = biological target: Gal(b1-4)GlcNAc(b1-3)Gal(b1-4)GlcNAc(b1-3)Gal(b1-4)GlcNAc(b1-3)Gal(b1-4)GlcNAc(b1-2)Man(a1-3)[Gal(b1-4)GlcNAc(b1-3)Gal(b1-4)GlcNAc(b1-3)Gal(b1-4)GlcNAc(b1-3)Gal(b1-4)GlcNAc(b1-2)Man(a1-6)]Man(b1-4)GlcNAc(b1-4)[Fuc(a1-6)]GlcNAc
# Outline: as §1
# [30] = biological target: Gal(b1-4)GlcNAc(b1-3)Gal(b1-4)GlcNAc(b1-6)[Gal(b1-3)]GalNAc
# Outline: as §1
binder,measurement,setting,value
B1,glycan array binding signal (z-score),[1],-0.191
same,glycan array binding signal (z-score),[2],3.11
same,glycan array binding signal (z-score),[3],-0.568
same,glycan array binding signal (z-score),[4],-0.915
same,glycan array binding signal (z-score),[5],0.456
same,glycan array binding signal (z-score),[6],2.29
same,glycan array binding signal (z-score),[7],0.341
same,glycan array binding signal (z-score),[8],0.4
same,glycan array binding signal (z-score),[9],0.168
same,glycan array binding signal (z-score),[10],-0.456
same,glycan array binding signal (z-score),[11],-0.399
same,glycan array binding signal (z-score),[12],-1.3
same,glycan array binding signal (z-score),[13],0.017
same,glycan array binding signal (z-score),[14],-1.15
same,glycan array binding signal (z-score),[15],2.28
same,glycan array binding signal (z-score),[16],2.6
same,glycan array binding signal (z-score),[17],1.02
same,glycan array binding signal (z-score),[18],0.176
same,glycan array binding signal (z-score),[19],-1.15
same,glycan array binding signal (z-score),[20],3.43
same,glycan array binding signal (z-score),[21],-0.686
same,glycan array binding signal (z-score),[22],2.35
same,glycan array binding signal (z-score),[23],2.29
same,glycan array binding signal (z-score),[24],-0.433
same,glycan array binding signal (z-score),[25],3
same,glycan array binding signal (z-score),[26],0.086
same,glycan array binding signal (z-score),[27],-0.236
same,glycan array binding signal (z-score),[28],-0.307
same,glycan array binding signal (z-score),[29],2.42
same,glycan array binding signal (z-score),[30],0.7
